hgDAF-12 ag: H. glycines DAF-12 receptor agonists, primary screen, cell-based, luminescence, HEK293, GAL4 fusion, UAS-luciferase. Nuclear hormone receptor DAF-12 (Heterodera glycines), GAL4 fusion. HEK293 GAL4-hgDAF12 UAS-luciferase reporter, agonist luminescence; normalized to butyrate control. activation, % at 6.8 µM. 1.8% of 370,000 active;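 active = activation above a cutoff set at the mean of all screened compounds plus 3 SD, cut at about 10% in these data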;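 also: 0% = DMSO wells and 100% = sodium butyrate wells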
SMARCA2 act: SMARCA2 (BRM) function activators, primary screen, cell-based, luminescence, high throughput | MG213 cells, MMTV-luciferase reporter, dexamethasone, overnight | 1% of 370,000 active | activation, % at 9.1 µM; in the data active = activation above about 7.8%;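 also: 0% = vehicle wells and 100% = reference activator wells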
DAX1 inh-1: DAX1 (NR0B1) inhibitors on StAR promoter, primary screen, cell-based, luminescence, SF-1 (NR5A1), full-length DAX-1. HEK293T StAR-luciferase reporter, SF-1/DAX-1 repression relief. inhibition, % at 6.8 µM. 1.1% of 370,000 active. AID 652010, 2013;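 active = inhibition above the mean over all tested compounds plus 3 SD, cut at about 3.6% in these data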;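 also: 0% = DAX-1 cells with DMSO and 100% = cells lacking DAX-1 with DMSO; higher inhibition means more luminescence from relief of DAX-1 repression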
ssDAF12 agonist: S. stercoralis DAF-12 nuclear receptor activators, primary screen, cell-based, luminescence, HEK293, GRIP1 co-expression, lit1-tk-luc | Nuclear hormone receptor DAF-12 (Strongyloides stercoralis) | HEK293 ssDAF-12/GRIP1 lit1-tk-luc reporter; % of 3 µM dafachronic acid response | activation, % at 6.8 µM | 1% of 370,000 active;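 active = activation above the mean over all tested compounds plus 3 SD, cut at about 0.9% in these data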;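 also: 0% = DMSO-only wells and 100% = 3 µM delta7-dafachronic acid wells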
DAX1 inh-2: DAX1 (NR0B1) inhibitors, primary screen, cell-based, HEK293, Gal4-DAX1, luciferase luminescence; HEK293 Gal4-DAX1 luciferase reporter; inhibition, % at 6.75 µM; 0.99% of 340,000 active;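 active = inhibition above the mean over all tested compounds plus 3 SD, cut at about 4.2% in these data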;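 also: 0% = DAX1-transfected cells with DMSO and 100% = empty-vector control cells with DMSO; inhibition shows as a rise in luminescence from relieved DAX1 repression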
Target sequence (P51843 207-470 limits assumed): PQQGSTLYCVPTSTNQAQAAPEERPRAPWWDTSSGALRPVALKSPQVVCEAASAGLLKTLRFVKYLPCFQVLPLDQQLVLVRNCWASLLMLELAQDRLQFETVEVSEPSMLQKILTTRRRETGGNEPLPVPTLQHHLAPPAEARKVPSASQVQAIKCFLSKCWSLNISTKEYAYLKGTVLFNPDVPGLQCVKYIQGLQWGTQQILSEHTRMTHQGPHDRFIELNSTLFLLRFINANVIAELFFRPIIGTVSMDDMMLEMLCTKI
hcDAF-12 act: H. contortus DAF-12 nuclear receptor activators, primary screen, cell-based, luminescence, HEK293, lit1-tk-luc reporter; 1.4% of 370,000 active; HEK293 hcDAF-12 lit1-tk-luc reporter; 0% DMSO, 100% Δ7-dafachronic acid; AID 652067, 2013; activation, % at 6.8 µM;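 active = activation above the mean of all tested compounds plus 3 SD, cut at about 5.5% in these data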;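 also: 100% = response to 3 µM Δ7-dafachronic acid high control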
DAX1 conf: DAX1 (NR0B1) inhibitors relieving SF-1 repression, confirmation, cell-based, luminescence, HEK293T, full-length DAX-1, SF-1 activated StAR promoter; shares compounds with DAX1 inh-1; 87% of 2,400 active; HEK293T StAR-promoter luciferase reporter, SF-1/DAX-1 repression; AID 652134, 2013; inhibition, % at 6.8 µM;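 active = inhibition above the average of every tested compound plus 3 SD, cut at about 3.8% in these data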;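 also: 0% = DAX-1 cells with DMSO and 100% = no DAX-1 control cells with DMSO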
SF1 mutant ctr: StAR reporter signal changes without DAX1, counter-screen for DAX1 inhibitor project, cell-based, luminescence, AF-2 mutant SF-1, transactivation; shares compounds with DAX1 inh-1; HEK293 StAR-luciferase, SF-1 AF2 mutant; inhibition, % at 6.8 µM; 78% of 2,400 active;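 active = inhibition above the mean of all tested compounds plus 3 SD, cut at about 3% in these data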;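 also: 0% = DAX-1 transfected cells with DMSO and 100% = cells without DAX-1 with DMSO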
SMARCA2 act conf: SMARCA2 (BRM) function activators, confirmation, cell-based, luminescence, triplicate; shares compounds with SMARCA2 act; MG213 cells, MMTV-luciferase with dexamethasone, overnight; MG213 cells expressing E1A, Rb sequestered; DMSO wells 0%, reference activator 100%; activation, % at 9.1 µM; 30% of 3,500 active;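 active = activation above its plate's cutoff, the mean activation of tested wells plus 3 SD, cut at about 7.9% in these data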
VP16 Luc act: GAL4-VP16 luciferase reporter activation, counter-screen for SMARCA2 (BRM) activator project, cell-based, pG5luc, luminescence, high throughput. shares compounds with SMARCA2 act. HEK293 GAL4-VP16 pG5luc reporter; scaled: DMSO wells 0%, SAHA wells 100%. activation, % at 9.1 µM. 41% of 3,500 active. AID 686939, 2013;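 active = activation above the solvent-only control well mean plus 3 SD, averaged across control plates, cut at about 5.2% in these data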
LXR ag: LXR agonists, Gal4 luciferase reporter, confirmation, counter-screen for hcDAF-12 agonist project, cell-based, luminescence, HEK293, H. contortus campaign; activation, % at 6.8 µM; shares compounds with hcDAF-12 act; 3,400 tested, under 10 active; HEK293 Gal4-LXR tk-luc reporter, 24 h; normalized: DMSO 0%, positive control 100%;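 active = mean percent activation of the reporter above a cutoff set as the average over tested compounds plus their standard deviation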
hcDAF12 ag: H. contortus DAF-12 receptor agonists, confirmation, cell-based, luminescence, HEK293, lit1-tk-luc, triplicate | HEK293 hcDAF-12 lit1-tk-luc reporter; % of Δ7-dafachronic acid response | activation, % at 6.8 µM | AID 743032, 2013 | 61% of 3,400 active | shares compounds with hcDAF-12 act;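 active = mean activation across triplicate tests above the threshold derived from the earlier primary screen, cut at about 5.5% in these data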;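 also: 0% = DMSO only wells and 100% = 3 µM Δ7-dafachronic acid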
hgDAF12 conf: H. glycines DAF-12 receptor agonists, confirmation, cell-based, luminescence, HEK293, GAL4-LBD fusion; shares compounds with hgDAF-12 ag; HEK293 GAL4-hgDAF12 luciferase reporter, agonist mode; percent of butyrate response; activation, % at 6.8 µM; 80% of 3,300 active;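 active = mean activation over triplicate wells above the hit cutoff derived from the earlier primary screen, cut at about 11% in these data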;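 also: 0% = DMSO low control and 100% = 2 mM sodium butyrate high control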
LXR ag 2: LXR agonists, Gal4 luciferase reporter, confirmation, counter-screen for hgDAF-12 agonist project, cell-based, luminescence, HEK293, H. glycines campaign. shares compounds with hgDAF-12 ag. 24 h. activation, % at 6.8 µM. 3,300 tested, under 10 active. AID 743051, 2013;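 active = mean activation of the triplicate above a set limit carried over from the primary screen, none filed active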
An asterisk follows results filed as active; . = not tested or not shown. An excerpt weighted towards active compounds, which were near 4.8% of everything screened.

SMILES | hgDAF-12 ag | SMARCA2 act | DAX1 inh-1 | ssDAF12 agonist | DAX1 inh-2 | hcDAF-12 act | DAX1 conf | SF1 mutant ctr | LXR ag | hcDAF12 ag | hgDAF12 conf | LXR ag 2 | others
COc1ccc2c(CN(C)Cc3ccccc3)cc(=O)oc2c1 | 15.0* | 0.5 | 7.2* | 0.8 | . | 2.3 | 7.6* | 4.1* | . | . | 14.9* | 0.9
c1coc(-c2nn3c(-c4ccco4)nnc3s2)c1 | -0.8 | 1.0 | -0.1 | -0.5 | -0.6 | -0.7 | . | . | . | . | . | .
O=C(CSc1nnc(Cc2cccs2)n1C1CCCCC1)N1CCN(C(=O)c2ccco2)CC1 | -1.3 | -4.1 | 0.0 | -0.5 | -1.2 | -0.1 | . | . | . | . | . | .
O=C(Nc1ccc2c(c1)OCO2)c1ccc(Cl)cc1Cl | 18.4* | 3.0 | 15.9* | -0.2 | -0.1 | 10.8* | 14.5* | 5.0* | 1.6 | 6.6* | 17.4* | 1.1
N#Cc1ccccc1OCCN1C(=O)c2ccccc2C1=O | 3.3 | 2.3 | 1.2 | -0.5 | 2.0 | 4.5 | . | . | . | . | . | .
CC(C)Oc1cccc(C(=O)NC2=NCCS2)c1 | 14.7* | 3.6 | 5.0* | 0.2 | 1.3 | 1.2 | 5.9* | 4.1* | . | . | 10.6* | 0.3
